Records with an inconclusive call do not appear. Active and inactive are the calls of the source. The calls were made as follows, unless noted: active = hit-call score of the fitted dose curve at least 0.9, where 1 is the maximum; inactive = score below 0.9.
What was measured:
[1] = system: DIO1 (gene 1733); experiment: CCTE_GLTED_hDIO1: CCTE's human Deiodinase 1 (DIO1) Inhibition Assay, Great Lakes Toxicology and Ecology Division (GLTED) Lab (AID 2283987; active = hit-call score of the fitted dose curve at least 0.9, where 1 is the maximum;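 also: isolated human DIO1 enzyme in a cell-free setup rather than cells; enzyme activity read as free iodide liberated from substrate via Sandell-Kolthoff colorimetry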)
Summary of the method: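 Inhibition of human deiodinase 1 is scored as reduced iodide liberation after a 3 h enzyme–chemical incubation, detected colorimetrically by the Sandell-Kolthoff reaction against DMSO controls.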

[2] = CCTE_Shafer_MEA_acute_firing_rate_mean: CCTE's Neural Acute Assay for Mean Firing Rate, Shafer Lab (AID 2284009);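 also: analyzed for loss of signal so actives lower firing rate relative to DMSO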
Summary of the method: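 Read-out: well-mean spike rate (spikes/recording length/electrodes), % change from 40 min pre-dose baseline to 40 min with compound. Rat cortical cultures, DIV 13 or 15, 37 C; 0.03-40 uM; DMSO as negative control.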

[3] = CCTE_Harrill_HTTr_Viability_MCF7: CCTE's 6-hour Cell Viability Assessment for the High-Throughput Transcriptomics (HTTr) Platform, in MCF-7 cells cultured in DMEM + 10% fetal bovine serum, Harrill Lab (AID 2284010)
Summary of the method: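 MCF-7 cells in DMEM + 10% FBS, 384-well, exposed 6 h to an eight-point dilution series. Membrane integrity scored by high-content imaging of propidium iodide exclusion; bidirectional fit versus DMSO.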

[4] = CCTE_Harrill_HTTr_Apoptosis_MCF7: CCTE's 6-hour Apoptosis Assessment for the High-Throughput Transcriptomics (HTTr) Platform, in MCF-7 cells cultured in DMEM + 10% fetal bovine serum, Harrill Lab (AID 2284011)
Summary of the method: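 MCF-7 (DMEM + 10% FBS), 384-well; 8-pt dilution series, 6 h chemical exposure; caspase-3/7 activation via CellEvent Caspase 3/7 Green, HCI; bidirectional fit vs DMSO.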

[5] = CCTE_Shafer_MEA_acute_burst_number: CCTE's Neural Acute Assay for Single-Electrode Bursts, Shafer Lab (AID 2284013)
Summary of the method: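 Rat cortical cultures, DIV 13/15; 40 min baseline, then 40 min with compound 0.03-40 uM, 37 C. Spikes: 300-5000 Hz band-pass, threshold 8x rms noise. Readout = % change in single-electrode bursts vs baseline, loss-of-signal fit.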

[6] = CCTE_Shafer_MEA_acute_burst_duration_mean: CCTE's Neural Acute Assay for Mean Burst Duration, Shafer Lab (AID 2284014);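 also: hits are decreases in mean burst duration relative to DMSO controls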
Summary of the method: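 Primary rat cortical neurons on 16-electrode MEA wells, treated on DIV 13 or 15 with compound (0.03-40 uM; ≥3 wells each). 40-min baseline and 40-min exposure recordings at 37 C; percent change in mean burst duration per well versus DMSO.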

[7] = CCTE_Shafer_MEA_acute_per_burst_spike_number_mean: CCTE's Neural Acute Assay for Average Number of Spikes Per Burst, Shafer Lab (AID 2284015);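 also: hits are decreases in mean spikes per burst versus baseline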
Summary of the method: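 Primary rat cortical neurons on 48-well MEA plates, treated on DIV 13 or 15 at 0.03-40 uM. Spontaneous activity recorded 40 min before and 40 min after compound at 37 C; percent change in mean spikes per single-electrode burst per well, fitted in the loss direction versus DMSO.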

[8] = CCTE_Shafer_MEA_acute_interburst_interval_mean: CCTE's Neural Acute Assay for Mean Interburst Interval, Shafer Lab (AID 2284016);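 also: percent change of mean interburst interval versus each well's own pre-dose baseline; curves fitted for decrease in interburst interval relative to DMSO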
Summary of the method: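 Primary rat cortical neurons on 16-electrode MEA wells were recorded 40 min at baseline on DIV 13 or 15, then 40 min after compound (0.03-40 uM), at 37 C. Value is percent change in mean interburst interval per well, DMSO as negative control.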

[9] = target: Nucleoli Translocation, AR (gene 367) (UniProt P10275); experiment: UPITT_HCI_U2OS_AR_TIF2_Nucleoli_Antagonist: University of Pittsburgh U2OS Androgen Receptor-Transcriptional Intermediary Factor 2 (AR-TIF2) Antagonism High Content Imaging Assay for Nucleoli Translocation (AID 2283997; active = hit-call score of the fitted dose curve at least 0.9, where 1 is the maximum)
Summary of the method: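 U2OS cells expressing RFP-tagged human AR and GFP-tagged TIF2 were imaged by high-content fluorescence microscopy for red AR signal in the nucleolar region. Compounds were screened at 20 uM final (0.2% DMSO), with activity fitted relative to DHT as baseline.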

[10] = target: Nucleoli Translocation, AR (gene 367) (UniProt P10275); experiment: UPITT_HCI_U2OS_AR_TIF2_Nucleoli_Agonist: University of Pittsburgh U2OS Androgen Receptor-Transcriptional Intermediary Factor 2 (AR-TIF2) Agonism High Content Imaging Assay for Nucleoli Translocation (AID 2283998; active = hit-call score of the fitted dose curve at least 0.9, where 1 is the maximum)
Summary of the method: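 Readout is red (AR-RFP) fluorescence localized to nucleoli, measured by high-content imaging and analysed for increase relative to DMSO. Compound series spanned 0.195 to 50 uM final in 0.5% DMSO.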

[11] = target: Ratio of Nucleoli Translocation and Cytoplasm, AR (gene 367) (UniProt P10275); experiment: UPITT_HCI_U2OS_AR_TIF2_Nucleoli_Cytoplasm_Ratio_Antagonist: University of Pittsburgh U2OS Androgen Receptor-Transcriptional Intermediary Factor 2 (AR-TIF2) Antagonism High Content Imaging Assay for Ratio of Nucleoli Translocation and Cytoplasm (AID 2283999; active = hit-call score of the fitted dose curve at least 0.9, where 1 is the maximum;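 also: antagonists lower the DHT-driven ratio of nucleolar to cytoplasmic red signal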)
Summary of the method: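 U2OS cells co-expressing RFP-tagged human AR and GFP-tagged TIF2, antagonist mode with DHT as baseline. Nucleolar-to-cytoplasmic red fluorescence ratio imaged by high-content microscopy; final compound 20 uM (0.2% DMSO) primary, 0.195–50 uM (0.5% DMSO) concentration-response.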

[12] = target: Ratio of Nucleoli Translocation and Cytoplasm, AR (gene 367) (UniProt P10275); experiment: UPITT_HCI_U2OS_AR_TIF2_Nucleoli_Cytoplasm_Ratio_Agonist: University of Pittsburgh U2OS Androgen Receptor-Transcriptional Intermediary Factor 2 (AR-TIF2) Agonism High Content Imaging Assay for Ratio of Nucleoli Translocation and Cytoplasm (AID 2284000; active = hit-call score of the fitted dose curve at least 0.9, where 1 is the maximum;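 also: hits raise the red nucleolar to cytoplasm ratio above vehicle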)
Summary of the method: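 U2OS cells expressing RFP-tagged human AR and GFP-tagged TIF2 were imaged by high-content fluorescence microscopy. The endpoint is the ratio of nucleolar to cytoplasmic red fluorescence, fitted for gain of signal relative to DMSO. Concentration-response spanned 0.195 to 50 uM final (0.5% DMSO).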

[13] = CCTE_Harrill_HTTr_CellCount_MCF7: CCTE's Cell Proliferation Assessment for the High-Throughput Transcriptomics (HTTr) Platform, Harrill Lab (AID 2284012; active = hit-call score of the fitted dose curve at least 0.9, where 1 is the maximum;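 also: cells exposed to compound for six hours; intended direction is loss of nuclei count meaning fewer cells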)
Summary of the method: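 MCF7 cells exposed 6 hours to an eight-point dilution series; Hoechst-stained nuclei counted by high-content imaging. Bidirectional curve fitting against DMSO baseline.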

[14] = CCTE_Simmons_MITO_basal_resp_rate: CCTE's HepG2 Seahorse XF Respirometric Screening Assay at Basal Respiratory State, Simmons Lab (AID 2284001); conditions: actives raise or lower the signal
Summary of the method: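 HepG2 cells were given test chemicals at 7 concentrations, 125 nM to 100 uM final, and oxygen consumption rate was read every 6 min (3 min mix, 3 min measure) over 72 min. Basal-phase OCR was fitted bidirectionally against DMSO.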

[15] = CCTE_Simmons_MITO_inhib_resp_rate: CCTE's HepG2 Seahorse XF Respirometric Screening Assay at Inhibited Respiratory State [full ETC block], Simmons Lab (AID 2284006); conditions: actives raise or lower the signal
Summary of the method: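 HepG2 oxygen consumption was measured by Seahorse XF after compound, FCCP, then rotenone/antimycin A injections. Seven concentrations from 125 nM to 100 uM (final) were tested, with 6-min kinetic reads over 72 minutes. Inhibited-state OCR was fitted bidirectionally against DMSO.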

[16] = CCTE_Simmons_MITO_viability: CellTiter-Glo Viability Assessment for CCTE's HepG2 Seahorse XF Respirometric Screening Assay [post-hoc], Simmons Lab (AID 2284007; active = hit-call score of the fitted dose curve at least 0.9, where 1 is the maximum;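 as to AC50: cells exposed to chemical for 90 min before the ATP read; actives lower ATP signal relative to DMSO baseline meaning reduced viability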)
Summary of the method: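 HepG2 cells exposed 90 min to 7 concentrations from 125 nM to 100 uM final, then ATP measured by luciferase luminescence. Three biological replicates per concentration; DMSO vehicle; dichlone control at 10 nM–100 uM.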

Measured: AC50

Sequence of Nucleoli Translocation, AR (gene 367) (P10275 whole entry, looked up): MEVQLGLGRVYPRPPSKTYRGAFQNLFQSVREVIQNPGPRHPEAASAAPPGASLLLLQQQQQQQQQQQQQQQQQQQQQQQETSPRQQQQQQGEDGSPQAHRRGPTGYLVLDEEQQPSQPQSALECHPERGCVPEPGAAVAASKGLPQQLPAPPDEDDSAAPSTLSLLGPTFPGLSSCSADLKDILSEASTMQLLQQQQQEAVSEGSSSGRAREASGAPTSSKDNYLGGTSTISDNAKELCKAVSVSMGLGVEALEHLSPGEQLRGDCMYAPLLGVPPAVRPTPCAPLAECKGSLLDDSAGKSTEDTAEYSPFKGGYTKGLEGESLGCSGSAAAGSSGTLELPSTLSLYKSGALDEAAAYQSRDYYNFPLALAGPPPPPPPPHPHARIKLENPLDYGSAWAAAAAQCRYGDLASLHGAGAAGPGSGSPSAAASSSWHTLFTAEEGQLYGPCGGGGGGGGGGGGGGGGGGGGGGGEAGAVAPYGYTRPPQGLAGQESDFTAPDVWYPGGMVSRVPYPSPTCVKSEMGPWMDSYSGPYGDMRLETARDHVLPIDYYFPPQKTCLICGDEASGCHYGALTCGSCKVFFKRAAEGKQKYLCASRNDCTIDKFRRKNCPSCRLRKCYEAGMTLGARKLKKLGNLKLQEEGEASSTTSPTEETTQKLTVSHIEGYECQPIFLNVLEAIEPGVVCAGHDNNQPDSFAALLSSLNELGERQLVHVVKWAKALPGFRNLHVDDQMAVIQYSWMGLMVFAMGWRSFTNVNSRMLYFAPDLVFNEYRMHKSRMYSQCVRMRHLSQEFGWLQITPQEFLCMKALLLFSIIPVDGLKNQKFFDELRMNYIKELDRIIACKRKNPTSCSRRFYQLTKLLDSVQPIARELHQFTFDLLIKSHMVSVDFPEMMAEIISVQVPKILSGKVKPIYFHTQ
Sequence of Ratio of Nucleoli Translocation and Cytoplasm, AR (gene 367) (P10275 whole entry, looked up): as above

CCOC(=O)CC(SP(=O)(OC)OC)C(=O)OCC (configuration not stated)
inactive: [1] | [2] | [3] | [4] | [5] | [6] | [7] | [8]

CCCCOC(=O)c1ccccc1C(=O)O
inactive: [9] | [10] | [11] | [12] | [3] | [4] | [13]

CCC(CC)Nc1c([N+](=O)[O-])cc(C)c(C)c1[N+](=O)[O-]
inactive: [15] | [16] | [3] | [4]
active: [14] 24.8 µM

C[Si](Cn1cncn1)(c1ccc(F)cc1)c1ccc(F)cc1
active: [14] 13.9 µM | [16] 10.3 µM | [2] 4.69 µM | [5] 4.3 µM | [7] 7.68 µM
inactive: [15] | [3] | [4] | [13] | [6] | [8]

Nc1c(Cl)cc([N+](=O)[O-])cc1Cl
active: [9] 41.7 µM | [8] 30.2 µM
inactive: [10] | [11] | [12] | [2] | [3] | [4] | [13] | [5] | [6] | [7]

COc1ccc(C(=CC(=O)N2CCOCC2)c2ccc(Cl)cc2)cc1OC
inactive: [10] | [12] | [3] | [4] | [13]
active: [9] 3.21 µM | [11] 2.52 µM

CCOP(=S)(Oc1cnc(C(C)(C)C)nc1)OC(C)C (configuration not stated)
inactive: [15] | [16] | [3] | [4] | [5] | [6] | [8]
active: [14] 59.3 µM | [2] 15.5 µM | [7] 29.4 µM

COP(=O)(OC)SCn1c(=O)oc2cc(Cl)cnc21
inactive: [9] | [10] | [11] | [12] | [3] | [4] | [13]

CCc1cccc(CC)c1N(COC)C(=O)CCl
active: [9] 20.1 µM | [11] 12.8 µM | [14] 36.6 µM
inactive: [10] | [12] | [15] | [16] | [3] | [4]

O=c1ccc(=O)[nH][nH]1
inactive: [9] | [10] | [12] | [3] | [4] | [13]

Reference: PubChem BioAssay (EPA / NIEHS)
